Some of the results follow. The true hit rate is not given.

In the test the target is furin, P09958. Put plainly: furin cleavage Z-score vs untreated control; higher = more cleavage, active = 3.5 or more, inactive = 1 or less, 8 variable residues between constant flanks. As for the experimental part:
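Multiplexed peptide-cDNA fusion cleavage assay. 8-mer variable peptides flanked by constant Cys-Ala (N-term) and Ala-Gly-Asn-Ala-Ser-Ala-Ser-Ala (C-term) and conjugated to a cDNA oligonucleotide were bead-immobilised via the N-terminus. They were treated with purified furin at a 1:10 enzyme:substrate ratio in 50 mM HEPES pH 7.5, 1 mM CaCl2, 100 mM NaCl for 7.5, 15 or 30 min. Released cDNA was counted by next-generation sequencing, and log counts versus no-furin controls were lowess-adjusted and converted to robust Z-scores.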

Chain of furin, P09958 (P09958 whole entry, the tested form may be a part): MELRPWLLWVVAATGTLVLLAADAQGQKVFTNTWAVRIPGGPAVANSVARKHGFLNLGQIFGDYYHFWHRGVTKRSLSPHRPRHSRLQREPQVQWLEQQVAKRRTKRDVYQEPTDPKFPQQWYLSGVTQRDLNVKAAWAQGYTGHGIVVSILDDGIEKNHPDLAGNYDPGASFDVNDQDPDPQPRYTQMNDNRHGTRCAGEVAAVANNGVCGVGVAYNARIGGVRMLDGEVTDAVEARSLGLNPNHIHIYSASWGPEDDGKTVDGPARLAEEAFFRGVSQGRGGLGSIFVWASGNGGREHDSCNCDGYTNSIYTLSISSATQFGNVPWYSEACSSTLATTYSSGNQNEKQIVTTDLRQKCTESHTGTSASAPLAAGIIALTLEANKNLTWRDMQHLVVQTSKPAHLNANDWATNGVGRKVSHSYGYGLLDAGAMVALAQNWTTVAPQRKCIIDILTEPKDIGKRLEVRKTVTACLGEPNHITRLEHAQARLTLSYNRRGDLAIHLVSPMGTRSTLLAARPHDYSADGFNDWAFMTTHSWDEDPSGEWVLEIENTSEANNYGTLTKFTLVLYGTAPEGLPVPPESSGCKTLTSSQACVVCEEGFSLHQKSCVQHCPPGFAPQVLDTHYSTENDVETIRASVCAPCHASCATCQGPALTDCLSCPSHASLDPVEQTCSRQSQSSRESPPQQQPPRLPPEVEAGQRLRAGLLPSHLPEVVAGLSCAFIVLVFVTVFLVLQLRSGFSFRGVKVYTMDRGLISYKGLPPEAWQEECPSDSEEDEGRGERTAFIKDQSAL

Turning to CARPPRSIVTAGNASASA [FS-2439], the “furin cleavage Z-score” value is 2.64 (7.5 min), 4.75 (active) (15 min) and 6.76 (active) (30 min).
With CAAAPGAATAAGNASASA [HC1071], the “furin cleavage Z-score” value is, setting by setting: (7.5 min) -1.75 (inactive); (15 min) 0.135 (inactive); (30 min) -1.91 (inactive).
With CARPPRSATAAGNASASA [FS-2058], the “furin cleavage Z-score” value is, setting by setting: (7.5 min) 1.66; (15 min) 4.98 (active); (30 min) 3.61 (active).
In the case of CARPVRGIHTAGNASASA [FS-3030], the “furin cleavage Z-score” value (7.5 min) amounted to 1.52, the “furin cleavage Z-score” value (15 min) was 0.149 (inactive) and the “furin cleavage Z-score” value (30 min) is 3.15.
As to CARPPRSPDHAGNASASA [FS-2740], the “furin cleavage Z-score” value runs as follows: (7.5 min) 4.56 (active); (15 min) 5.51 (active); (30 min) 4.52 (active).
With CARTGRSIVYAGNASASA [FS-2465], the “furin cleavage Z-score” value reads like this: (7.5 min) 2.57; (15 min) 5.05 (active); (30 min) 6.39 (active).
The like results for CARTGRSREVAGNASASA [FS-3105] were, in that order, 0.737 (inactive), -1.37 (inactive) and 1.18.
The like results for CACPNSSIVYAGNASASA [HC264] were, in that order, 0.0997 (inactive), 0.251 (inactive) and -0.406 (inactive).
Turning to CARPRRLSTAAGNASASA [FS-3022], the “furin cleavage Z-score” value by setting is: (7.5 min) -0.374 (inactive); (15 min) 0.291 (inactive); (30 min) 1.13.
With CASGTFPINAAGNASASA [HC1189], the “furin cleavage Z-score” value was -0.56 (inactive) (7.5 min), -1.29 (inactive) (15 min) and -0.783 (inactive) (30 min).
As to CAGGCSGGAYAGNASASA [HC812], the “furin cleavage Z-score” value is 0.0451 (inactive) (7.5 min), -0.928 (inactive) (15 min) and -1.91 (inactive) (30 min).
In the case of CAFLVQAWKSAGNASASA [HC1472], the “furin cleavage Z-score” value (7.5 min) was -0.545 (inactive), the “furin cleavage Z-score” value (15 min) was -1.14 (inactive) and the “furin cleavage Z-score” value (30 min) is 0.129 (inactive).
Take CAPPGDPPQPAGNASASA [HC1545]: the “furin cleavage Z-score” value was 0.491 (inactive) (7.5 min), -1.28 (inactive) (15 min) and -0.552 (inactive) (30 min).
Regarding CAVQWMNRLIAGNASASA [HC1117], the “furin cleavage Z-score” value (7.5 min) was -0.371 (inactive), the “furin cleavage Z-score” value (15 min) is -0.656 (inactive) and the “furin cleavage Z-score” value (30 min) was -0.702 (inactive).
CATYSRCGSGAGNASASA [HC457]: the “furin cleavage Z-score” value by setting is: (7.5 min) -0.645 (inactive); (15 min) -0.493 (inactive); (30 min) 0.00889 (inactive).
Take CAAILHTPGCAGNASASA [HC270]: the “furin cleavage Z-score” value runs as follows: (7.5 min) 0.368 (inactive); (15 min) 1.18; (30 min) -0.0199 (inactive).
For the sequence CARGPRSSSAAGNASASA [FS-1712], the “furin cleavage Z-score” value reads like this: (7.5 min) -0.135 (inactive); (15 min) -0.114 (inactive); (30 min) -1.14 (inactive).
Turning to CARLLRDADDAGNASASA [FS-2278], the “furin cleavage Z-score” value by setting is: (7.5 min) -0.832 (inactive); (15 min) -0.574 (inactive); (30 min) -0.464 (inactive).
As for CARGPRSYPHAGNASASA [FS-2935], the “furin cleavage Z-score” value reads like this: (7.5 min) -0.268 (inactive); (15 min) 1.01; (30 min) 0.916 (inactive).
Take CARLRRLLWIAGNASASA [FS-2044]: the “furin cleavage Z-score” value is -1.02 (inactive) (7.5 min), -0.859 (inactive) (15 min) and 0.923 (inactive) (30 min).
The like results for CARPPREEGKAGNASASA [FS-2438] were, in that order, -0.719 (inactive), -0.617 (inactive) and -0.558 (inactive).
The like results for CARGPRSATHAGNASASA [FS-1894] were, in that order, 3.56 (active), 2.79 and 2.67.
For CARLLRSLTHAGNASASA [FS-2993], the “furin cleavage Z-score” value was 1.05 (7.5 min), 3.14 (15 min) and 4.05 (active) (30 min).
As to CARPPRGFQPAGNASASA [FS-3019], the “furin cleavage Z-score” value runs as follows: (7.5 min) -1.18 (inactive); (15 min) -0.836 (inactive); (30 min) -0.248 (inactive).
Regarding CARPPRSTCQAGNASASA [FS-2580], the “furin cleavage Z-score” value (7.5 min) was found to be 2.35, the “furin cleavage Z-score” value (15 min) is 3.89 (active) and the “furin cleavage Z-score” value (30 min) was 3.84 (active).

These data come from the supplement of paper PMC3545927.
